We go through seven molecules from PubChem BioAssay (NCATS).

The target in assay [1] is Lysosomal acid glucosylceramidase (Homo sapiens) (UniProt P04062). The assay can be described thus: Glucocerebrosidase-p2 (AID 348; in the data active means potency below about 10 µM; further: potency means the concentration at half of the fitted maximal effect). Particulars: purified GBA, blue fluorogenic substrate, 40 min. Put shortly:
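Normal human glucocerebrosidase (0.2 nM) with blue fluorogenic substrate (80 uM final) in citrate/phosphate pH 5.9 with 10mM sodium taurocholate, 0.01% tween-20; 40 min RT, NaOH/glycine stop; fluorescence Ex 365/Em 440; AC50 from a titration from 0.6 nM upwards.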

Assay [2] in a line: AP1 Signaling Pathway (AID 357).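 Further: ME-180 reporter cells stimulated with EGF at its EC50 level; on the % scale 0 is the no-effect control and ±100 the full control effect.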 Conditions: ME-180 AP-1-bla reporter, EGF-induced, beta-lactamase ratio, 5 h; at 7.69 µM (top of the series) unless noted. The method, boiled down:
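First, ME-180 AP-1-bla cells were cultured overnight at 37 °C in low-serum Opti-MEM. Next, titrated compounds with EC50 EGF were incubated 5 hours. Finally, CCF4 was added for 2.5 hours and the 460/530 nm ratio recorded.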

Assay [3] deals with Cytochrome P450 1A2 (Homo sapiens) (UniProt P05177). Nature of the assay: p450-cyp1a2 (AID 410; calls by dose curve; further: potency means the concentration at half of the fitted maximal effect). Particulars: recombinant CYP1A2, luciferin-ME demethylation, luminescence; series mostly up to 57 µM. The method, boiled down: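 20nM CYP1A2, 100uM Luciferin-ME (=Km), 100mM KPO4; cpd 10 min RT; +NADPH regen, 60 min RT; stop/detect 20 min; luminescence. Normalized to furafylline 57 uM = full inhibition.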

The nature of assay [4]: NFAT Signaling Pathway (AID 444).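 Further: carbachol stimulus at about its EC50 of 1 µM final; on the % scale 0 is the no-effect control and ±100 the full control effect.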 Particulars: Jurkat NFAT-bla M1, carbachol, beta-lactamase ratio, 5 h; at 7.69 µM (top of the series) unless noted. The method, boiled down:
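Jurkat cells with NFAT-driven β-lactamase reporter and co-expressed M1 receptor, stimulated with carbachol (final 1 uM, ~EC50), compound titration, 5 h at 37 °C. CCF4 loaded 1 h at RT; 460/530 nm ratio gave %activity and AC50.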

Assay [5] in a line: Stat Signaling Pathway (AID 446).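 Further: ME-180 cervical cancer cells given 40 pM IL-6 alongside compound; SIE-controlled beta-lactamase reporter measured as 460/530 nm FRET emission ratio; on the % scale 0 is the no-effect control and ±100 the full control effect.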 Particulars: ME-180 (cervical carcinoma) SIE beta-lactamase reporter, IL-6 stimulated, 5 h; at 7.69 µM (top of the series) unless noted. Put shortly: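 Normalization used AC90 stimulation (300 pM IL-6) and AC90 inhibition (125 nM pan-JAK inhibitor at 40 pM IL-6). The underlying signal is SIE-driven beta-lactamase in ME-180 cells after 5 h IL-6 exposure with compound.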

For assay [6], the target named is Glucocorticoid receptor (Homo sapiens) (UniProt P04150). Nature of the assay: GR-GFP Redistribution (AID 450;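 active means compounds whose dose series gives a full or clear partial fitted curve of increased nuclear translocation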; further: potency means the concentration at half of the fitted maximal effect). Particulars: U2OS GR-GFP nuclear translocation, laser cytometry, 2 h.
For assay [7] the target is unchanged. Nature of the assay: GR-EFC Redistribution (AID 451; calls by dose curve; further: potency means the concentration at half of the fitted maximal effect). Conditions: CHO-K1 GR-EFC translocation, beta-gal luminescence, 2 h. Put shortly: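 CHO-K1 cells expressing nuclear EA and GR-ED fragments of b-gal; compounds titrated up to 46 uM final, 2 h at 37 C. GR nuclear translocation read as complemented b-gal luminescence after 1 h RT detection.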
For assay [8], the target named is Mitogen-activated protein kinase 10 (Mus musculus) (UniProt Q61831). The assay can be described thus: JNK3 AlphaScreen Assay (AID 530).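 Further: kinase came from lysate of stimulated human HepG2 cells; signal reports phosphorylation of biotinylated GST-cJun 1-79 at Ser73 with 10 µM ATP; on the % scale 0 is the no-effect control and ±100 the full control effect.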 Conditions: JNK3 lysate, c-Jun phosphorylation; series mostly up to 57.1 µM. Put shortly: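 HepG2 lysate (IL-1b/TNFa pre-activated) + biotin-GST-cJun 1-79 + anti-pSer73 cJun; cpd titration, 15 min RT; ATP 10 uM start; Tris pH 7.6, MgCl2, DTT, vanadate; beads in EDTA buffer; AlphaScreen.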

The target in assay [9] is 3',5'-cyclic-AMP phosphodiesterase 4B (Homo sapiens) (UniProt Q07343). Nature of the assay: qHTS Assay for Inhibitors of PDE-IV (AID 607; active means well fitted activation curve with a large enough effect in the main read-out, with a control signal flat, not every such curve was filed as active; further: % of control where 0% means no effect). Particulars: HEK293 ACTOne CNG channel cells, membrane potential fluorescence; series mostly up to 22.9 µM. Put shortly: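 HEK293 ACTOne cells with CNG channel (1000/well), endogenous PDE4; membrane potential dye, compounds up to 22.9 uM final. Fluorescence Ex 535/Em 590; RO 20-1724 (100 uM final) as reference.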
A general note: qHTS replaces the single test concentration by a dilution series.

A short description of assay [10]: Primary qHTS for small molecule stabilizers of the endoplasmic reticulum resident proteome: Secreted ER Calcium Modulated Protein (SERCaMP) assay (AID 1508630; active means well fitted curve in the direction sought with a large enough effect; an effect the other way counts as inactive or inconclusive; further: on the % scale 0 is the no-effect control and ±100 the full control effect). Conditions: SH-SY5Y GLuc-SERCaMP (Gaussia luciferase released on ER calcium loss) secretion, thapsigargin, luminescence; series mostly up to 38.4 µM. The method, boiled down: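 The SH-SY5Y reporter protocol was run at 3 concentrations up to 38.3 uM (primary) or 11 concentrations (follow-up): 16 h compound, 100 nM thapsigargin for 4 h, then extracellular luciferase luminescence.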

The target in assay [11] is Cytochrome P450 3A4 (Homo sapiens) (UniProt P08684). Nature of the assay: qHTS Assay for Activators of Cytochrome P450 3A4 (AID 885; active means well fitted curve in the direction sought with a large enough effect; an effect the other way counts as inactive or inconclusive; further: nearly all actives have a fitted effect of over 65% in size). Particulars: recombinant CYP3A4, Luciferin-PPXE luminescence, 60 min; series mostly up to 57.1 µM. Put shortly: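 Human CYP3A4 dealkylates Luciferin-PPXE to luciferin, which luciferase detection converts to light. Substrate was at its KM (25uM), buffer 200mM KPO4, reaction 60 min at RT.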

In assay [12] the target is Cytochrome P450 2C9 (Homo sapiens) (UniProt P11712). Nature of the assay: qHTS Assay for Inhibitors and Substrates of Cytochrome P450 2C9 (AID 883; active means well fitted curve in the direction sought with a large enough effect; an effect the other way counts as inactive or inconclusive; further: potency means the concentration at half of the fitted maximal effect; nearly all actives have a fitted effect of over 60% in size). Particulars: recombinant CYP2C9, luciferin-H luminescence, 60 min; series mostly up to 57.1 µM. The method, boiled down:
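Human CYP2C9 (10nM) with Luciferin-H at 100uM (its KM) in 25mM KPO4; compound preincubated 10 min at 37C, then NADPH regeneration for 60 min at 37C. Luciferin read by luminescence after detection reagent; normalized to 57uM sulphaphenazole as full inhibition.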

The structures appear in SMILES notation. Values without a mark were called inactive. Records with an inconclusive call do not appear. The source made the active and inactive calls. Unless noted, the call rests on the fitted dose curve; in most records, active means well fitted curve in either direction with a large enough effect (not every such curve was filed as active); inconclusive means small, poorly fitted or top-dose-only effect, or another doubt; inactive means flat fitted curve, though single readings scatter.

3',5'-cyclic-AMP phosphodiesterase 4B (Homo sapiens), sequence (Q07343 whole entry, looked up): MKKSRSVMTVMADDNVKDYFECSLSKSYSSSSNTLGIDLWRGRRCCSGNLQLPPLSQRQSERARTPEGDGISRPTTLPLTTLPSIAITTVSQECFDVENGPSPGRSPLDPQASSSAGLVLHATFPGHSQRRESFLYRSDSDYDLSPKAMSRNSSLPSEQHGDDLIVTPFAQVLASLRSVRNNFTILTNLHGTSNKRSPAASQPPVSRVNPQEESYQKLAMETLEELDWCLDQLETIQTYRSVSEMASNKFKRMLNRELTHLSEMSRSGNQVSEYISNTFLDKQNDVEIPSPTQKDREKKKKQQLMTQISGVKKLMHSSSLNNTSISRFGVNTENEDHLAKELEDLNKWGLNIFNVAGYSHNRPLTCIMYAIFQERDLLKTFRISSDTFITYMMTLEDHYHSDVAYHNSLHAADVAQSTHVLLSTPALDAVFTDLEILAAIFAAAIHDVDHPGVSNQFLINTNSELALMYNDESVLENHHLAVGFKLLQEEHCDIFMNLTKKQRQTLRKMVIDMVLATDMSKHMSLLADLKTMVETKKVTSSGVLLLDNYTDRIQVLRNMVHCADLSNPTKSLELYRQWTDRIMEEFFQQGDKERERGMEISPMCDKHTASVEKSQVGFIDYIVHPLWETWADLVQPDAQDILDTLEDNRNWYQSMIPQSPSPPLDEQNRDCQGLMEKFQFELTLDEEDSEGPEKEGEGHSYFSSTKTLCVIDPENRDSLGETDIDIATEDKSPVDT
Cytochrome P450 1A2 (Homo sapiens), sequence (P05177 whole entry, looked up): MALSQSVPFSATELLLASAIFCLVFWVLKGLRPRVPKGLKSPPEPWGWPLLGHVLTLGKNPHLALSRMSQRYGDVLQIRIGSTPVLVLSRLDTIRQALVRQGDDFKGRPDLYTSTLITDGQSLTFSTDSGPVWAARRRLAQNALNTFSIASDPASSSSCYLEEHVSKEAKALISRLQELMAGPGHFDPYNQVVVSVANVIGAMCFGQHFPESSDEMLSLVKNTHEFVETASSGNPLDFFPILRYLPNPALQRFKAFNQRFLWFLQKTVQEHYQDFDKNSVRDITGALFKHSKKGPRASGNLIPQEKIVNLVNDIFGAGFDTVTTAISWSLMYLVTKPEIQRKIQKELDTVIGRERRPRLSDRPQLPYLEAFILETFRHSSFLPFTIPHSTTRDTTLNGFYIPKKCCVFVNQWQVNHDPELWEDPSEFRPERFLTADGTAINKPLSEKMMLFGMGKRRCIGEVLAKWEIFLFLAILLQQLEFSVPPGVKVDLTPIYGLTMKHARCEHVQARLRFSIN
Lysosomal acid glucosylceramidase (Homo sapiens), sequence (P04062 whole entry, looked up): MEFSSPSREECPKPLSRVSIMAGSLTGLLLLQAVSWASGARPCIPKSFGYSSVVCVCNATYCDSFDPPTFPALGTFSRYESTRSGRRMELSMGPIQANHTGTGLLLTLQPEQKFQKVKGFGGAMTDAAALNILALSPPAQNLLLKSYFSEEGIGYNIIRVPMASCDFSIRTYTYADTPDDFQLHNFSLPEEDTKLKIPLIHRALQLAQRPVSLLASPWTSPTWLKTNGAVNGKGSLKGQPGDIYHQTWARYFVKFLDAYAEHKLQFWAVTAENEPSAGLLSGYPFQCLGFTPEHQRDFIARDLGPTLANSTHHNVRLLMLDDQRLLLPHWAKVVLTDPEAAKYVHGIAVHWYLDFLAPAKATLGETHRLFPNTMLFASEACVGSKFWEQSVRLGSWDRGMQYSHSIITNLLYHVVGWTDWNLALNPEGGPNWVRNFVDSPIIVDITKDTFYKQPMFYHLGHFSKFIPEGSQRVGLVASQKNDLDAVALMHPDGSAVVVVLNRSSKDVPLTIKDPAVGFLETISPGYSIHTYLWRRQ
Glucocorticoid receptor (Homo sapiens), sequence (P04150 whole entry, looked up, the tested form may be a part): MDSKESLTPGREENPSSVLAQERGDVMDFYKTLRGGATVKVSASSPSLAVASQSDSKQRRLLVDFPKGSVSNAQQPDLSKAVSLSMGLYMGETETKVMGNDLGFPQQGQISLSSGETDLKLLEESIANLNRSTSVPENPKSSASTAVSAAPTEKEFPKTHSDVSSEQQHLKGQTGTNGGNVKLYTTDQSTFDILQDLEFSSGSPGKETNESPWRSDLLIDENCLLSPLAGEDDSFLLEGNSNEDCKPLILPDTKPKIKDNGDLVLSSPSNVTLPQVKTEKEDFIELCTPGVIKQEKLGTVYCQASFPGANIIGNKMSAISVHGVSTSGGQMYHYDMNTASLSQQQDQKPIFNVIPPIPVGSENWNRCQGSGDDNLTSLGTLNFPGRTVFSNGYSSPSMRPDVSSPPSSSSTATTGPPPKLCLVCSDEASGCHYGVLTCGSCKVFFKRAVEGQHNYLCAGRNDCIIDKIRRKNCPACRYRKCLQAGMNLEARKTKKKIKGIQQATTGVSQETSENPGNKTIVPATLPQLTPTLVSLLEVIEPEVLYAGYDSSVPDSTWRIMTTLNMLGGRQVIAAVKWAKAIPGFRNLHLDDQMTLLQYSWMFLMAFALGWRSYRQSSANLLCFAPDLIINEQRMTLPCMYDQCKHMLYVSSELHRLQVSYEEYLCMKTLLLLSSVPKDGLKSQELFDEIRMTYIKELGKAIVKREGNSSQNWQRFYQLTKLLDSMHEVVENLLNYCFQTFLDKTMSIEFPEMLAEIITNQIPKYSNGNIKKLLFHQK
Cytochrome P450 3A4 (Homo sapiens), sequence (P08684 whole entry, looked up): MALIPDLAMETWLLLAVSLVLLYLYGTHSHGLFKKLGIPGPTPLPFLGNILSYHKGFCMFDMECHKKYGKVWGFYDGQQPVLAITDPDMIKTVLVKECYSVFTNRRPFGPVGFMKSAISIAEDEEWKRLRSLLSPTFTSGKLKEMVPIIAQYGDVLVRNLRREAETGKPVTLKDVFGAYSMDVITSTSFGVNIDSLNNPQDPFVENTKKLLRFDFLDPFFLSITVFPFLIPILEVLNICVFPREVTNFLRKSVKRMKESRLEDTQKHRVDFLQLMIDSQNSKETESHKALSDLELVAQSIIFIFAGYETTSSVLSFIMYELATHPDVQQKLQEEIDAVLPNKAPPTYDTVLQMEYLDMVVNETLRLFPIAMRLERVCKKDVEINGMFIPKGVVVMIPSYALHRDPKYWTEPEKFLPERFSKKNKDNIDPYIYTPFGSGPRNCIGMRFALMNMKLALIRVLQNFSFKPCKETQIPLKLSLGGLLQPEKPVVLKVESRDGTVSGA
Cytochrome P450 2C9 (Homo sapiens), sequence (P11712 whole entry, looked up): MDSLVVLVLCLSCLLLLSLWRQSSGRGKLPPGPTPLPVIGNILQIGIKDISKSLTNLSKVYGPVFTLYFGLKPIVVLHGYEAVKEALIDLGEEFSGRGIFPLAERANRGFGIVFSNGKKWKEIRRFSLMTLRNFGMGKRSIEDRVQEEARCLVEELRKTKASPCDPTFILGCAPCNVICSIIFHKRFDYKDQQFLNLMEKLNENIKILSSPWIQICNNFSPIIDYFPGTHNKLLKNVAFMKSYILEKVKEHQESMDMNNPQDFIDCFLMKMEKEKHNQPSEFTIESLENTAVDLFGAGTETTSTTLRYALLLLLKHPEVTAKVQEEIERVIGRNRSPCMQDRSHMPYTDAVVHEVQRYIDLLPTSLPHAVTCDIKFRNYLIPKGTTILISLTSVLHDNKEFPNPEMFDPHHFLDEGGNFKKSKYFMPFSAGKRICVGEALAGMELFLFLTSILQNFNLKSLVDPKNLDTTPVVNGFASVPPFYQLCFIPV

For the molecule `Cn1c(=O)c(-c2cccc(Cl)c2)nc2cncnc21`, the Potency is more than 11.4 µM in assay [1], 0.501 µM (active) in assay [3], more than 9.22 µM in [6] and more than 46 µM in assay [7]. The activity change, negative = inhibition in assay [2] was -7.56%; in [4] it was -2.65%. The activity, negative = inhibition in [5] was -10.2%. Moreover, the Potency entry in [8] and in assay [9] was “inactive” throughout. Besides, the outcome in assay [10] was inactive.

Take `COCCn1c(=O)c(-c2ccc(F)c(F)c2)nc2cncnc21`: the Potency in assay [1] is more than 11.4 µM; in [3] it was 0.251 µM (active); in assay [6] it was more than 9.22 µM; in assay [7] it was more than 46 µM. For the same molecule, the activity change, negative = inhibition was -26.5% in assay [2] and -12.1% in assay [4]. Moreover, the activity, negative = inhibition in [5] is 0.716%. Further, the Potency result in [8], in assay [9] and in assay [11] was “inactive” each time. Besides, the result in [10] was inactive.

As to `COc1ccc(-n2c(=O)cnc3cnc(Oc4cccc(Cl)c4)nc32)cc1`, the Potency in assay [1] is more than 11.4 µM; in [3] it was 7.94 µM (active); in assay [6], more than 9.22 µM; in assay [7], more than 46 µM. Also, the activity change, negative = inhibition in assay [2] is -9.58%; in [4] it was 4.93%. The activity, negative = inhibition in assay [5] is -9.34%. Besides, the Potency result in [8], in [9] and in [11] was “inactive” in each case. Moreover, in assay [10], the outcome was inactive.

For the molecule `O=c1c(-c2ccc(F)cc2)nc2cncnc2n1C1CC1`, the Potency was more than 11.4 µM in assay [1], 0.158 µM (active) in assay [3], more than 9.22 µM in [6] and more than 46 µM in assay [7]. Besides, the activity change, negative = inhibition in assay [2] was -6.77%; in [4] it was 2.7%. Moreover, in assay [5], the activity, negative = inhibition is -6.49%. In assay [8], the Potency result is “inactive”. In assay [10], the outcome was inactive.

Take `O=c1cnc2cnc(Oc3cccc(Cl)c3)nc2n1C1CC1`: the Potency is more than 11.4 µM in assay [1]; 2.51 µM (active) in assay [3]; more than 9.22 µM in assay [6]; more than 46 µM in assay [7]; 6.31 µM (active) in assay [12]. For the same molecule, the activity change, negative = inhibition was -27.3% in assay [2] and 0.268% in assay [4]. The activity, negative = inhibition in assay [5] is -9.7%. The Potency entry in [8] and in assay [9] was “inactive” each time. Besides, in assay [10], the outcome was inactive.

Turning to `Cc1nc2cnc(Oc3ccccc3)nc2n(CCC#N)c1=O`, the Potency was more than 11.4 µM in assay [1], 20 µM (active) in assay [3], more than 9.22 µM in assay [6] and more than 46 µM in assay [7]. Moreover, the activity change, negative = inhibition in assay [2] was -21.9%; in assay [4], -8.6%. Also, the activity, negative = inhibition in [5] is -6.56%. Also, the Potency entry in assay [8], in assay [9] and in [11] was “inactive” each time. Further, in [10], the outcome was inactive.

Turning to `COCCn1c(=O)c(-c2ccc(Cl)cc2)nc2cncnc21`, the Potency in assay [1] is more than 11.4 µM; in assay [3], 0.2 µM (active); in assay [6], more than 9.22 µM; in assay [7], more than 46 µM. The figures for the activity change, negative = inhibition in assay [2] and in assay [4] were -10.8% and 9.96%, respectively. In [5], the activity, negative = inhibition is 1.43%. Further, the Potency entry in assay [8], in assay [9] and in [11] was “inactive” each time. In [10], the outcome was inactive.
